Most compounds without a hit are left out; they make up all but 4.8% or so of the library.
SMARCA2 activ: SMARCA2 function activation, primary screen; AID 652017; activation, % at 9.1 µM; MG213 cells, MMTV-luciferase reporter, dexamethasone, overnight; actives 1% (n = 370,000); in the data active means activation above about 7.8%;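 further: 0% = vehicle wells and 100% = reference activator wells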
DAX1 inh-1: NR0B1 (DAX1) inhibition | P51843 | HEK293 Gal4-DAX1 luciferase reporter, luminescence | inhibition, % at 6.75 µM | actives 0.99% (n = 340,000) | AID 504766;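 active means inhibition above the mean over all tested compounds plus 3 SD, cut at about 4.2% in these data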;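 further: 0% = DAX1-transfected cells with DMSO and 100% = empty-vector control cells with DMSO; inhibition shows as a rise in luminescence from relieved DAX1 repression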
Target sequence (P51843 207-470 limits assumed): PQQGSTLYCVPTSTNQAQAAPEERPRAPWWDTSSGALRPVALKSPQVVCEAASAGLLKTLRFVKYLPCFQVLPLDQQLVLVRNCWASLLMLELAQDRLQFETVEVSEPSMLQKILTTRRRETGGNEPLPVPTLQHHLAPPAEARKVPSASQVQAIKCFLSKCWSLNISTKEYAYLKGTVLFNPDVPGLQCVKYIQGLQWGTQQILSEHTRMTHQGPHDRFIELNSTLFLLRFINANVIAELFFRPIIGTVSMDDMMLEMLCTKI
hgDAF-12 ag: activates the H. glycines DAF-12 receptor ligand-binding domain; AID 687014; actives 1.8% (n = 370,000); HEK293 GAL4-hgDAF12 UAS-luciferase reporter, agonist luminescence; normalized to butyrate control; activation, % at 6.8 µM;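 active means activation above a cutoff set at the mean of all screened compounds plus 3 SD, cut at about 10% in these data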;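 further: 0% = DMSO wells and 100% = sodium butyrate wells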
ssDAF12 agonist: activates DAF-12 receptor from parasite S. stercoralis | HEK293 ssDAF-12/GRIP1 lit1-tk-luc reporter, luminescence; % of 3 µM dafachronic acid response | activation, % at 6.8 µM | actives 1% (n = 370,000) | AID 652126;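 active means activation above the mean over all tested compounds plus 3 SD, cut at about 0.9% in these data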;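 further: 0% = DMSO-only wells and 100% = 3 µM delta7-dafachronic acid wells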
hcDAF12 agonist: activators of H. contortus DAF-12 nuclear receptor; activation, % at 6.8 µM; HEK293 hcDAF-12 lit1-tk-luc reporter, luminescence; 0% DMSO, 100% Δ7-dafachronic acid; actives 1.4% (n = 370,000); AID 652067;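 active means activation above the mean of all tested compounds plus 3 SD, cut at about 5.5% in these data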;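 further: 100% = response to 3 µM Δ7-dafachronic acid high control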
DAX1 inh-2: inhibitors of DAX1 repression of SF-1 activated StAR promoter; HEK293T StAR-luciferase reporter, SF-1/DAX-1 repression relief; inhibition, % at 6.8 µM; actives 1.1% (n = 370,000); AID 652010;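 active means inhibition above the mean over all tested compounds plus 3 SD, cut at about 3.6% in these data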;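 further: 0% = DAX-1 cells with DMSO and 100% = cells lacking DAX-1 with DMSO; higher inhibition means more luminescence from relief of DAX-1 repression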
Numbers without * were called inactive.

How did O=c1c2ccccc2oc2cc(NCCCN3CCOCC3)ccc12 do in these assays?
SMARCA2 activ: 6; DAX1 inh-1: 2; hgDAF-12 ag: 12*; ssDAF12 agonist: 0; hcDAF12 agonist: 4; DAX1 inh-2: 3

What do the screens show for `CN(Cc1ccccc1)C(=C(Cl)Cl)/C(=C1/NCCN1C)[N+](=O)[O-]`?
SMARCA2 activ: -2; DAX1 inh-1: 5.4*; hgDAF-12 ag: 1; ssDAF12 agonist: 0; hcDAF12 agonist: -1; DAX1 inh-2: 0

What do the screens show for `Cc1ccc(C(=O)N2c3ccccc3N=C(c3ccccc3)C2C(=O)NC(C)C)cc1` (stereo unspecified)?
SMARCA2 activ: 0; hgDAF-12 ag: 10; ssDAF12 agonist: 1.0*; hcDAF12 agonist: 3; DAX1 inh-2: 2

How did CC(OC(=O)c1ccccn1)C(=O)Nc1ccc2c(c1)OCCO2 (stereo unspecified) do in these assays?
SMARCA2 activ: -3; DAX1 inh-1: 1; hgDAF-12 ag: 11*; ssDAF12 agonist: -1; hcDAF12 agonist: 0; DAX1 inh-2: -2

Results for CCCCc1c(-c2ccccc2OC)ncn1Cc1ccccc1F ?
SMARCA2 activ: -5; hgDAF-12 ag: -1; ssDAF12 agonist: -1; hcDAF12 agonist: -1; DAX1 inh-2: 0

How did O=C(Oc1cc2oc(=O)c3c(c2cc1Cl)CCCC3)c1ccco1 do in these assays?
SMARCA2 activ: 0; DAX1 inh-1: 4.7*; hgDAF-12 ag: 3; ssDAF12 agonist: -1; hcDAF12 agonist: 0; DAX1 inh-2: 0

Results for Cc1nc2ccc(F)cc2cc1C(=O)NCC1CCCO1 (stereo unspecified) ?
SMARCA2 activ: -4; DAX1 inh-1: 0; hgDAF-12 ag: -1; ssDAF12 agonist: 0; hcDAF12 agonist: 5.8*; DAX1 inh-2: 0

Results for Cn1c(=O)cc(SCC(=O)N2CCN(C3CCCCC3)CC2)c2ccccc21 ?
SMARCA2 activ: 0; DAX1 inh-1: 7.3*; hgDAF-12 ag: 0; ssDAF12 agonist: -1; hcDAF12 agonist: 0; DAX1 inh-2: 2

What do the screens show for `O=C1OCC(CO)(CO)N=C1NNc1cc(Cl)ccc1Cl`?
SMARCA2 activ: 1; DAX1 inh-1: 0; hgDAF-12 ag: 3; ssDAF12 agonist: 1; hcDAF12 agonist: 4; DAX1 inh-2: 0

What do the screens show for `C[C@@H]1ON(C)[C@H]2C[C@H]3c4[nH]c5ccccc5c4CCN3C(=O)[C@@H]12`?
SMARCA2 activ: 1; DAX1 inh-1: -1; hgDAF-12 ag: 1; ssDAF12 agonist: 1.0*; hcDAF12 agonist: 3; DAX1 inh-2: 1

What do the screens show for `CN1CCN(C(=O)CCN2C(=O)S/C(=C/c3ccc(Cl)cc3)C2=O)CC1`?
SMARCA2 activ: -2; DAX1 inh-1: -2; hgDAF-12 ag: -1; ssDAF12 agonist: -1; hcDAF12 agonist: 0; DAX1 inh-2: 0

Results for Cc1ccnc(NC(=O)c2cc(-c3ccc(Cl)s3)nc3ccccc23)c1 ?
SMARCA2 activ: 2; DAX1 inh-1: 4.7*; hgDAF-12 ag: 2; ssDAF12 agonist: 0; hcDAF12 agonist: 0; DAX1 inh-2: 1

How did CC(=O)c1cccc(NC(=O)C2CCN(C(=O)c3ccc([N+](=O)[O-])cc3)CC2)c1 do in these assays?
SMARCA2 activ: 0; DAX1 inh-1: 1; hgDAF-12 ag: 4; ssDAF12 agonist: 2.3*; hcDAF12 agonist: 4; DAX1 inh-2: 0

Results for O=C(O)C(CO)N=Cc1c(O)c2ccccc2oc1=O (stereo unspecified) ?
SMARCA2 activ: 0; DAX1 inh-1: 1; hgDAF-12 ag: -1; ssDAF12 agonist: -1; hcDAF12 agonist: -1; DAX1 inh-2: 0

What do the screens show for `Cc1ccc(NC(=O)c2c(C)noc2C)cc1`?
SMARCA2 activ: -2; DAX1 inh-1: 1; hgDAF-12 ag: -2; ssDAF12 agonist: -1; hcDAF12 agonist: 0; DAX1 inh-2: 0

Results for Cc1ccc(-c2nn(-c3ccccc3)cc2/C=N/NC(=O)c2ccncc2)o1 ?
SMARCA2 activ: 1; DAX1 inh-1: 1; hgDAF-12 ag: 9; ssDAF12 agonist: -1; hcDAF12 agonist: 2; DAX1 inh-2: 1

How did CCC[C@H]1[C@@H](OC(=O)NCCc2c[nH]c3ccccc23)CC[C@@]23CCCN2C(=O)CCC[C@@H]13 do in these assays?
hgDAF-12 ag: -1; ssDAF12 agonist: -1; hcDAF12 agonist: 1

What do the screens show for `CCOc1ccccc1NC(=O)NNC(=O)CCn1nc(C)c([N+](=O)[O-])c1C`?
SMARCA2 activ: -6; hgDAF-12 ag: 0; ssDAF12 agonist: -1; hcDAF12 agonist: -2; DAX1 inh-2: 1

Results for COC(=O)C(Cc1ccccc1)NC(=O)c1cccc(S(=O)(=O)N(C)C)c1 (stereo unspecified) ?
SMARCA2 activ: -2; DAX1 inh-1: 4.4*; hgDAF-12 ag: 0; ssDAF12 agonist: -1; hcDAF12 agonist: -1; DAX1 inh-2: 0

How did COc1ccc2c(c1)CO[C@H]([C@H](O)CO)[C@H]2/C=C/c1ccccc1 do in these assays?
SMARCA2 activ: -5; hgDAF-12 ag: 0; ssDAF12 agonist: -1; hcDAF12 agonist: -1; DAX1 inh-2: 0

What do the screens show for `Cc1cccc(Nc2nc(-c3ccccn3)cs2)n1`?
SMARCA2 activ: 1; DAX1 inh-1: 0; hgDAF-12 ag: 13*; ssDAF12 agonist: 1.1*; hcDAF12 agonist: 6.0*; DAX1 inh-2: 3

What do the screens show for `CN[C@H]1C[C@H]2c3[nH]c4cccc(-c5cccc(F)c5)c4c3CCN2C(=O)[C@H]1[C@H](C)O`?
SMARCA2 activ: -6; hgDAF-12 ag: -1; ssDAF12 agonist: -2; hcDAF12 agonist: -3; DAX1 inh-2: -1

Results for O=C1C2C(CC3c4ccccc4CCN32)CN1c1ccccc1 (stereo unspecified) ?
SMARCA2 activ: 1; hgDAF-12 ag: 3; ssDAF12 agonist: 0; hcDAF12 agonist: 0; DAX1 inh-2: -2

What do the screens show for `O=C(NCC1CCN(C(=O)C(=O)c2cc3ccccc3o2)CC1)c1ccc2c(c1)OCC2`?
SMARCA2 activ: 0; hgDAF-12 ag: 0; ssDAF12 agonist: -1; hcDAF12 agonist: 0; DAX1 inh-2: 1

Source: PubChem BioAssay
